Measured values reported in PubChem BioAssay (EPA / NIEHS).
Calls of active or inactive are those of the source. How the source made its calls: active means hit-call score of the fitted dose curve at least 0.9, where 1 is the maximum; inactive means score below 0.9.

Legend:
[1] = molecular target: Bile acid receptor (Homo sapiens) (UniProt Q96RI1); experiment: ATG_IR1_CIS: Attagene CIS-FACTORIAL HepG2 Assay for human Nuclear Receptor Subfamily 1 Group H Member 4 (NR1H4), IR1 submotif (AID 2282946); details: IR1 reporter transcription, actives raise or lower the signal
Bile acid receptor (Homo sapiens), sequence (Q96RI1 whole entry, looked up): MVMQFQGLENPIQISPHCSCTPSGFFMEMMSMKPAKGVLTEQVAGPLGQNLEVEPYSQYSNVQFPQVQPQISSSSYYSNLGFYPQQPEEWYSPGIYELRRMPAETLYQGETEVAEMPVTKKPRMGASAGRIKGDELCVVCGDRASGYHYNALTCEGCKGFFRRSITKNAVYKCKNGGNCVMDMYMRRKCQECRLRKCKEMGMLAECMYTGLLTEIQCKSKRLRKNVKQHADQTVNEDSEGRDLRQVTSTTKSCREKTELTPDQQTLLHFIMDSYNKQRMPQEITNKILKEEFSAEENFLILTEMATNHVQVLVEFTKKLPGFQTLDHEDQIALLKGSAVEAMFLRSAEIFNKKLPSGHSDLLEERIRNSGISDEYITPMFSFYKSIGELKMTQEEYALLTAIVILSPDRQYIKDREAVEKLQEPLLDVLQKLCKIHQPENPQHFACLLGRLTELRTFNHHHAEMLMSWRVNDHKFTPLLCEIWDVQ
Procedure, shortened: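 Transient MRTU transfection, HepG2; 24 h dosing; RNA → RT-PCR → 6-FAM primer extension → HpaI digest → capillary electrophoresis fluorescence. Gain/loss of signal fitted relative to DMSO.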

[2] = ATG_GRE_CIS: Attagene CIS-FACTORIAL HepG2 Assay for human Glucocorticoid Response Elements (GRE) (AID 2282947); details: HepG2 GRE cis-reporter, Attagene multiplex mRNA; actives raise or lower the signal
Procedure, shortened: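 Following 24 h chemical exposure of transiently transfected HepG2 cells, total RNA was reverse-transcribed and reporter cDNA amplified, fluorescently labelled and sized by capillary electrophoresis. Signal gain or loss was fitted relative to DMSO vehicle.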

[3] = ATG_ISRE_CIS: Attagene CIS-FACTORIAL HepG2 Assay for human Interferon Regulatory Factor 1 (IRF1) binding to an Interferon-Stimulated Response Element (ISRE) (AID 2282948); details: HepG2 ISRE cis-reporter (Attagene), mRNA transcription readout; actives raise or lower the signal
Procedure, shortened: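 Cell-based cis-reporter assay; HepG2; 24 h exposure; reporter mRNA by RT-PCR plus capillary electrophoresis fluorescence; activity in either direction scored relative to DMSO.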

[4] = ATG_M_32_CIS: Attagene CIS-FACTORIAL HepG2 Assay for M32 Transcription Factor (Internal Marker) (AID 2282949); details: HepG2 Attagene cis-factorial M32 reporter, mRNA; actives raise or lower the signal;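 further: background control marker of the multiplexed CIS panel rather than a real target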
Procedure, shortened: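 HepG2 cells transiently transfected with multiplexed cis-regulated reporter units, dosed 24 h. Reporter mRNA quantified by RT-PCR, 6-FAM labelling, HpaI digestion and capillary electrophoresis; bidirectional fit vs DMSO.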

[5] = molecular target: Hypoxia-inducible factor 1-alpha (Homo sapiens) (UniProt Q16665); experiment: ATG_HIF1a_CIS: Attagene CIS-FACTORIAL HepG2 Assay for human Hypoxia Inducible Factor 1 (HIF1A) (AID 2282951); details: HepG2 Attagene cis-factorial HIF1a reporter transcription; actives raise or lower the signal
Hypoxia-inducible factor 1-alpha (Homo sapiens), sequence (Q16665 whole entry, looked up): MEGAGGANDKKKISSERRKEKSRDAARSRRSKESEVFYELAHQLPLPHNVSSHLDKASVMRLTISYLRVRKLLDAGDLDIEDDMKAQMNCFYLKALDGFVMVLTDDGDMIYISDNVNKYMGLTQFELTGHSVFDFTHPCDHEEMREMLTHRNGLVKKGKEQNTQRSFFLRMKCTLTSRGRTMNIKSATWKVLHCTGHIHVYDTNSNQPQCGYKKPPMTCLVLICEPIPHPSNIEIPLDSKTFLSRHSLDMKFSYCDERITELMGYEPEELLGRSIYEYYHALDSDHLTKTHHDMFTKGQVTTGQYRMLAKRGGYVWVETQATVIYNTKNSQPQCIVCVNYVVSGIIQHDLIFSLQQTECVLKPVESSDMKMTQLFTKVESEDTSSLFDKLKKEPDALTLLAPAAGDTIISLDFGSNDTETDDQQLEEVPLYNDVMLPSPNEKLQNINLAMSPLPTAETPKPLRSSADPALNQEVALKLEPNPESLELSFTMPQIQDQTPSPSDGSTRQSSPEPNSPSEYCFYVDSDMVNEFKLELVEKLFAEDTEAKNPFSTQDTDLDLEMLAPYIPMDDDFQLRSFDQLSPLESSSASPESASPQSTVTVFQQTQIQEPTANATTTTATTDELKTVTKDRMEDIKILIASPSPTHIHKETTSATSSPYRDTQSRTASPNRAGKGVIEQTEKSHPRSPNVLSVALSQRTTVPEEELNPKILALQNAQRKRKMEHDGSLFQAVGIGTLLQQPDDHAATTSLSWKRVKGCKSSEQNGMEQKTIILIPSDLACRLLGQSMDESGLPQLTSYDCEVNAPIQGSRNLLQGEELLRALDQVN
Procedure, shortened: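 In this multiplexed cell assay, HepG2 cells bearing transfected cis reporters are dosed for 24 h and reporter mRNA is read by RT-PCR plus capillary electrophoresis; signal increases and decreases are both scored against DMSO.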

[6] = molecular target: Hepatocyte nuclear factor 6 (Homo sapiens) (UniProt Q9UBC0); experiment: ATG_HNF6_CIS: Attagene CIS-FACTORIAL HepG2 Assay for human Hepatocyte Nuclear Factor 6 (HNF6) (AID 2282952); details: HepG2 Attagene cis-factorial HNF6 reporter transcription; actives raise or lower the signal
Hepatocyte nuclear factor 6 (Homo sapiens), sequence (Q9UBC0 whole entry, looked up, the tested form may be a part): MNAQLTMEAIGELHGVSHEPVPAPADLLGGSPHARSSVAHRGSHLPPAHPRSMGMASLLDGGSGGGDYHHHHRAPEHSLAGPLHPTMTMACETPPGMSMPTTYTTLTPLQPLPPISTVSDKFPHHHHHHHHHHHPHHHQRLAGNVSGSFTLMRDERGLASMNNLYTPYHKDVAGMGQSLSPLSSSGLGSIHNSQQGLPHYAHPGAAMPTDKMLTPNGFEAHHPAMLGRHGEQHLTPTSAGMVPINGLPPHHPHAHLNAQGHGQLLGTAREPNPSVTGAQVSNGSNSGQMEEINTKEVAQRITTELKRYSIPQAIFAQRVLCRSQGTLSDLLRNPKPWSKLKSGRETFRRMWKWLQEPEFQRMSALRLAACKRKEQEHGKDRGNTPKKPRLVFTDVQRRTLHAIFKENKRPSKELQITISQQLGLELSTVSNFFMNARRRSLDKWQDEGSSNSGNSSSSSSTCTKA
Procedure, shortened: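 HepG2 cells transiently transfected with cis-element-driven multiplexed reporter units measuring endogenous transcription factor activity. After 24 h exposure, reporter mRNA quantified by RT-PCR, FAM-labelled fragments and capillary electrophoresis; bidirectional fitting versus DMSO.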

[7] = molecular target: Heat shock factor protein 1 (Homo sapiens) (UniProt Q00613); experiment: ATG_HSE_CIS: Attagene CIS-FACTORIAL HepG2 Assay for human Heat Shock Transcription Factor 1 (HSE) (AID 2282953); details: HepG2 HSE cis-reporter, Attagene RNA transcription; actives raise or lower the signal
Heat shock factor protein 1 (Homo sapiens), sequence (Q00613 whole entry, looked up): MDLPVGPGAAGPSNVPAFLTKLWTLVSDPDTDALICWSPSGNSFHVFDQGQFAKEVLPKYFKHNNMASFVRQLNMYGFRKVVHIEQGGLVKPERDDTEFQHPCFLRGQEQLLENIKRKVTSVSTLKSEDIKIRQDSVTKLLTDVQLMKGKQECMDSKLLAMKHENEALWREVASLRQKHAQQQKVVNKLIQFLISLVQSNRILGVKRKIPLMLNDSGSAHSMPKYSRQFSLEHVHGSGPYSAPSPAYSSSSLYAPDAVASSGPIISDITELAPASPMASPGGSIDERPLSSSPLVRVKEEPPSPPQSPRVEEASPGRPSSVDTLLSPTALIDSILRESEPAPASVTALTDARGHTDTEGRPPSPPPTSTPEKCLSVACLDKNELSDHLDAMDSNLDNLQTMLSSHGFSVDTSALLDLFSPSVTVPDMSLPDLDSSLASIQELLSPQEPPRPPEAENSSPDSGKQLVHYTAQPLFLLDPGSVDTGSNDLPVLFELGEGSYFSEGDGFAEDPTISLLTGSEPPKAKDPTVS
Procedure, shortened: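 HepG2 cells transfected with cis-promoter reporter units sensing endogenous transcription factor activity; reporter mRNA quantified 24 h post-dose by RT-PCR and capillary electrophoresis of 6-FAM-labelled products. Bidirectional fitting against DMSO.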

[8] = ATG_MRE_CIS: Attagene CIS-FACTORIAL HepG2 Assay for human Metal Responsive Element (MRE) (AID 2282954); details: HepG2 MRE cis-reporter transcription, Attagene multiplex; actives raise or lower the signal
Procedure, shortened: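 Step one: transfect HepG2 with cis-regulated reporter units. Step two: dose 24 h. Step three: isolate RNA, RT-PCR, 6-FAM label, HpaI digest, capillary electrophoresis. Fit bidirectionally to DMSO.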

[9] = ATG_PBREM_CIS: Attagene CIS-FACTORIAL HepG2 Assay for human Phenobarbital-responsive Enhancer Module (PBREM) (AID 2282955); details: HepG2 PBREM cis-reporter, Attagene multiplexed transcription; actives raise or lower the signal
Procedure, shortened: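 After a 24 h incubation with test chemical, transfected HepG2 cells yield total RNA; reporter-specific RT-PCR products are fluorescently labelled, HpaI-digested and resolved by capillary electrophoresis against ROX size standards.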

[10] = molecular target: Paired box protein Pax-6 (Homo sapiens) (UniProt P26367); experiment: ATG_Pax6_CIS: Attagene CIS-FACTORIAL HepG2 Assay for human Paired Box 6 (PAX6) (AID 2282956); details: HepG2 CIS-FACTORIAL PAX6 reporter transcription, RNA readout; actives raise or lower the signal
Paired box protein Pax-6 (Homo sapiens), sequence (P26367 whole entry, looked up): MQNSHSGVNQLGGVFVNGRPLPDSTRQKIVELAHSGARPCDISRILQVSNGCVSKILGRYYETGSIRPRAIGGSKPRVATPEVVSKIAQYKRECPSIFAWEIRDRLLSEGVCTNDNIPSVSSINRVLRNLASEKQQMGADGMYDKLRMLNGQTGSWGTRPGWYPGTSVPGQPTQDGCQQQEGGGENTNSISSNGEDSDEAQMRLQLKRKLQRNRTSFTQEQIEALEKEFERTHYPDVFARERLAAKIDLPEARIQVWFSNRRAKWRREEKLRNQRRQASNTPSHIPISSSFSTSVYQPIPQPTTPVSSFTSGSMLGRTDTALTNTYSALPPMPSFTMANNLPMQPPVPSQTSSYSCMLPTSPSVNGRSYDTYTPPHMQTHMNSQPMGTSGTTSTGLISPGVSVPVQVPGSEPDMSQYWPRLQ
Procedure, shortened: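 Multiplexed cis-reporter HepG2 system; 24 h treatment; reporter mRNA read by RT-PCR/CE fluorescence; bidirectional fit vs DMSO.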

[11] = ATG_PXRE_CIS: Attagene CIS-FACTORIAL HepG2 Assay for human Pregnane X Receptor Element (PXRE) (AID 2282957); details: HepG2 Attagene CIS-FACTORIAL PXRE reporter, mRNA; actives raise or lower the signal
Procedure, shortened: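 HepG2 cells transiently transfected with cis-element-driven multiplexed reporter units; after 24 h chemical exposure, reporter mRNA measured by RT-PCR, 6-FAM labelling, HpaI digestion and capillary electrophoresis. Bidirectional fitting relative to DMSO.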

[12] = ATG_PPRE_CIS: Attagene CIS-FACTORIAL HepG2 Assay for human Peroxisome Proliferator-activated Response Element (PPRE) (AID 2282958); details: HepG2 PPRE cis-element reporter, Attagene transcription factor profiling; actives raise or lower the signal
Procedure, shortened: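 Multiplexed reporter transcription units under cis-regulatory promoters were transfected into HepG2 cells to capture endogenous factor activity. A 24 h incubation preceded RNA isolation and fluorescent RT-PCR fragment analysis.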

[13] = ATG_RORE_CIS: Attagene CIS-FACTORIAL HepG2 Assay for human RAR-related Orphan Receptor Element (RORE) (AID 2282959); details: HepG2 Attagene cis-factorial RORE reporter, mRNA; actives raise or lower the signal
Procedure, shortened: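 Fluorescence intensity of reporter-specific cDNA fragments, separated by capillary electrophoresis, gives the signal. Source: HepG2 liver cells transiently transfected with cis-element reporters and exposed 24 h; DMSO-normalized bidirectional fit.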

[14] = ATG_Sox_CIS: Attagene CIS-FACTORIAL HepG2 Assay for human SRY-box transcription factor (SOX) (AID 2282960); details: HepG2 Attagene cis-factorial SOX reporter, mRNA; actives raise or lower the signal
Procedure, shortened: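 After 24 h of chemical treatment, transfected HepG2 reporter cells are lysed for total RNA. Transcript levels come from RT-PCR with labelled primer extension and capillary electrophoresis, analysed bidirectionally versus DMSO.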

[15] = molecular target: Transcription factor Sp1 (Homo sapiens) (UniProt P08047); experiment: ATG_Sp1_CIS: Attagene CIS-FACTORIAL HepG2 Assay for human Specificity Protein 1 (Sp1) (AID 2282961); details: HepG2 Sp1 cis-reporter transcription, actives raise or lower the signal
Transcription factor Sp1 (Homo sapiens), sequence (P08047 whole entry, looked up): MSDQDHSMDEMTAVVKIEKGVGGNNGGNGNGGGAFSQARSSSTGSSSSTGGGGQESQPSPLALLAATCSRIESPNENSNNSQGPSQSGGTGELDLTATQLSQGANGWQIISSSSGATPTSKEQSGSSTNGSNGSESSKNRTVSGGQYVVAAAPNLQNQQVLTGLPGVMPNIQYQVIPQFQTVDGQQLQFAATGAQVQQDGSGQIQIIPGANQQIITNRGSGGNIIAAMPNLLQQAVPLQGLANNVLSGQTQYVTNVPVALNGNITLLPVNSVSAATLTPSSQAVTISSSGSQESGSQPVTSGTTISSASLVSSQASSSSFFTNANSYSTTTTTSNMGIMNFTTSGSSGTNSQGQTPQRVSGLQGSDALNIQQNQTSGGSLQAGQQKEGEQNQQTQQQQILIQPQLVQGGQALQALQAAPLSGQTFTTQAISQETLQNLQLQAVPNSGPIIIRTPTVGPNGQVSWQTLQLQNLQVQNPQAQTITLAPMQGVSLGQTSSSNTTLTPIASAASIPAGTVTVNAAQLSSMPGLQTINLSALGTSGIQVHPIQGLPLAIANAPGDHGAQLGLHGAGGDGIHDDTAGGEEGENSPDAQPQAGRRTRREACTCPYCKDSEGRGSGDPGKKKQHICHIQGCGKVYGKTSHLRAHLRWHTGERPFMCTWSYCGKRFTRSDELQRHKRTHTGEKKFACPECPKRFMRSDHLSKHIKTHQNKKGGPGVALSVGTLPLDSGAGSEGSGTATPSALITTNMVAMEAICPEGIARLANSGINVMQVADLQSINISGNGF
Procedure, shortened: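 Sp1-driven reporter mRNA, read as capillary electrophoresis fluorescence after RT-PCR, in transiently transfected HepG2 cells dosed for 24 h; signal change in either direction relative to DMSO.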

[16] = ATG_SREBP_CIS: Attagene CIS-FACTORIAL HepG2 Assay for human Sterol Regulatory Element Binding (SREBP) (AID 2282962); details: HepG2 Attagene cis-factorial SREBP reporter, mRNA; actives raise or lower the signal
Procedure, shortened: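 mRNA induction of transfected cis-promoter reporters in HepG2 cells, 24 h post-dose. Detection: RT-PCR with 6-FAM-labelled products, HpaI digest, capillary electrophoresis. DMSO served as negative control and baseline.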

[17] = molecular target: Signal transducer and activator of transcription 3 (Homo sapiens) (UniProt P40763); experiment: ATG_STAT3_CIS: Attagene CIS-FACTORIAL HepG2 Assay for human Signal Transducer and Activator of Transcription 3 (STAT3) (AID 2282963); details: HepG2, Attagene cis-factorial STAT3 reporter transcription; actives raise or lower the signal
Signal transducer and activator of transcription 3 (Homo sapiens), sequence (P40763 whole entry, looked up): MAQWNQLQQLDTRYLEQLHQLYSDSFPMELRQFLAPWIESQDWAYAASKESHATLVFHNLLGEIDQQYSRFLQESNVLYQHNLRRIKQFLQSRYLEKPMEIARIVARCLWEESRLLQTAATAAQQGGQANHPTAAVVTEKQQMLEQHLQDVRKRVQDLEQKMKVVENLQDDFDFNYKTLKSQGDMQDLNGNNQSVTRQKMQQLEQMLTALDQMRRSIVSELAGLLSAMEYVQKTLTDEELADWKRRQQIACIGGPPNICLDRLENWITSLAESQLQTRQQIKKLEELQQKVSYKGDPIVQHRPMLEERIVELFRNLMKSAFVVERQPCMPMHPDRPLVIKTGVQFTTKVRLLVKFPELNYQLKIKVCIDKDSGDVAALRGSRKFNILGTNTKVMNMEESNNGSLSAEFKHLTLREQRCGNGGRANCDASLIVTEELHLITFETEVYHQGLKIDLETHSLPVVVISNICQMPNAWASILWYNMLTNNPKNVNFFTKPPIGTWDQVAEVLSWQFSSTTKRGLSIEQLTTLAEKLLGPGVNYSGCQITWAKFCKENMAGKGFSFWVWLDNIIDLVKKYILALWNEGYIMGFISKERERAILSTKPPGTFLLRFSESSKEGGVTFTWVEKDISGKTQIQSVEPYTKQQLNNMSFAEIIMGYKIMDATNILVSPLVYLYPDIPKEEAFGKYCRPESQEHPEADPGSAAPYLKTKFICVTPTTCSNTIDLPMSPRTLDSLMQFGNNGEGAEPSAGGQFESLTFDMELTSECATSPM
Procedure, shortened: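 Transcript-level reporter assay. HepG2 transient MRTU transfection, 24 h exposure, fluorescence detection after RT-PCR and CE; DMSO baseline.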

[18] = ATG_TA_CIS: Attagene CIS-FACTORIAL HepG2 Assay for human TA Basal Promoter (AID 2282964); details: HepG2 Attagene CIS-factorial TA basal promoter reporter; actives raise or lower the signal
Procedure, shortened: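 HepG2 cells transiently transfected with multiple reporter units under cis promoter elements, reporting endogenous transcription factor activity; this endpoint tracks the TA basal promoter as background control. Reporter mRNA after 24 h dosing measured by RT-PCR/capillary electrophoresis; bidirectional fits versus DMSO.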

[19] = ATG_TCF_b_cat_CIS: Attagene CIS-FACTORIAL HepG2 Assay for human T-Cell-Factor with beta-catenin (TCF/b-cat) (AID 2282965); details: HepG2 TCF/beta-catenin cis-reporter transcription, actives raise or lower the signal
Procedure, shortened: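 Using capillary electrophoresis as the read-out, labelled reporter cDNA fragments from transiently transfected HepG2 were sized and quantified. Exposure lasted 24 hours; activity in either direction was referenced to DMSO.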

[20] = ATG_M_06_CIS: Attagene CIS-FACTORIAL HepG2 Assay for M06 Transcription Factor (Internal Marker) (AID 2282950); details: HepG2 Attagene CIS-FACTORIAL M06 internal marker reporter; actives raise or lower the signal
Procedure, shortened: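 Internal background marker within multiplexed cis-reporter HepG2 system. Cells transiently transfected, dosed 24 h; reporter mRNA measured by RT-PCR, HpaI digestion and capillary electrophoresis. Bidirectional fit relative to DMSO.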

Measured: AC50

CC(C)(O)c1cnn2c(-c3ccc(F)c(-c4c(F)cccc4C#N)c3)cnc2n1
active: [5] 26.8 µM | [7] 25.8 µM | [8] 1.73 µM | [9] 0.785 µM | [11] 0.137 µM | [18] 13.1 µM | [19] 8.97 µM
not listed: [20]
inactive: all other assays above

CN(C)c1ccc(C(=O)c2ccc(N(C)C)cc2)cc1
not listed: [11]
inactive: all other assays above

COP(=S)(OC)SCN1C(=O)c2ccccc2C1=O
active: [11] 26.8 µM
not listed: [9] | [13] | [17]
inactive: all other assays above

ClCCOCCCl
not listed: [9] | [11]
inactive: all other assays above

Cc1cc(N=Nc2ccccc2C)ccc1N
active: [5] 24.7 µM | [7] 53.8 µM | [8] 27.9 µM | [9] 33.4 µM | [10] 22.4 µM | [11] 13.9 µM | [12] 26.4 µM | [13] 23 µM | [18] 19 µM
inactive: all other assays above

O=C(N[C@H](c1ccccc1)[C@@H]1CN2CCC1CC2)c1c(Cl)ccc(C(F)(F)F)c1Cl
active: [5] 0.207 µM | [16] 5.4 µM
not listed: [11] | [17] | [20]
inactive: all other assays above

CCCCCCCCOC(=O)c1ccc(C(=O)OCCCCCCCC)c(C(=O)OCCCCCCCC)c1
active: [5] 23.7 µM
not listed: [13] | [20]
inactive: all other assays above

Cc1cccc(N)c1N
active: [5] 2.66 µM | [8] 106 µM | [10] 106 µM | [13] 106 µM | [19] 190 µM
not listed: [11] | [12]
inactive: all other assays above

CCOC(=O)[C@]1(c2ccccc2)Oc2ccccc2[C@@H]1N
active: [2] 52.6 µM | [3] 33 µM | [4] 52.7 µM | [5] 1.78 µM | [6] 43.3 µM | [7] 61.8 µM | [8] 33 µM | [9] 9.64 µM | [10] 37.6 µM | [12] 13.8 µM | [13] 33 µM | [14] 50.3 µM | [15] 49.6 µM | [16] 12.3 µM | [18] 33 µM
inactive: [1] | [19]

CCC(C)c1ccc(O)cc1 (stereo unspecified)
active: [8] 82.1 µM | [16] 163 µM
not listed: [11] | [12] | [20]
inactive: all other assays above

Nc1ccc([N+](=O)[O-])cc1
not listed: [11] | [12] | [17] | [20]
inactive: all other assays above

CN(C)[C@@H]1C(=O)C(C(N)=O)=C(O)[C@@]2(O)C(=O)C3=C(O)c4c(O)cccc4[C@@](C)(O)[C@H]3C[C@@H]12
active: [11] 27.6 µM
not listed: [5] | [13]
inactive: all other assays above

CCC[CH2][Sn]([Cl])([CH2]CCC)[CH2]CCC
active: [1] 0.0138 µM | [3] 0.611 µM | [7] 0.667 µM | [8] 0.778 µM | [10] 0.678 µM | [15] 0.412 µM | [18] 0.698 µM | [19] 0.591 µM
not listed: [11] | [12]
inactive: all other assays above

CC(C)(OOC(C)(C)c1ccccc1)c1ccccc1
active: [2] 78.3 µM | [3] 100 µM | [6] 100 µM | [8] 64 µM | [9] 25.3 µM | [11] 25 µM | [15] 45.4 µM | [16] 62.9 µM | [17] 100 µM
not listed: [20]
inactive: all other assays above
